Screening results as filed in PubChem.
Sampled rows, rich in hits. Any-hit rate of the full collection: about 2.6%.
Prx2 Sm inh: inhibitors of Schistosoma mansoni peroxiredoxin 2; S. mansoni Prx2 activity coupled to TGR/GSH (TGR is thioredoxin glutathione reductase), NADPH fluorescence loss, qHTS; Potency, µM; hit rate 0.07% among 65,000; AID 448
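Enzyme mix: 100 uM NADPH, 25 nM TGR, 700 uM GSH, 50 nM Prx2 in 100 mM phosphate pH 7.4, 10 mM EDTA, 0.01% Tween-20. 15 min RT with compound; NADPH/GSH added, H2O2 starts reaction; NADPH fluorescence read 8 min.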
AmpC inh det: inhibitors of E. coli AmpC beta-lactamase with detergent; purified AmpC, nitrocefin hydrolysis with detergent; Potency, µM (doses to about 28.7 µM), without a hit: top-dose activity change, negative = inhibition; hit rate 0.09% among 71,000; AID 584; active means well fitted curve in the direction sought with a large enough effect; inconclusive means small, poorly fitted or top-dose-only effect; further: on the % scale 0 is the no-effect control and ±100 the full control effect
Target sequence (P00811 whole entry, looked up): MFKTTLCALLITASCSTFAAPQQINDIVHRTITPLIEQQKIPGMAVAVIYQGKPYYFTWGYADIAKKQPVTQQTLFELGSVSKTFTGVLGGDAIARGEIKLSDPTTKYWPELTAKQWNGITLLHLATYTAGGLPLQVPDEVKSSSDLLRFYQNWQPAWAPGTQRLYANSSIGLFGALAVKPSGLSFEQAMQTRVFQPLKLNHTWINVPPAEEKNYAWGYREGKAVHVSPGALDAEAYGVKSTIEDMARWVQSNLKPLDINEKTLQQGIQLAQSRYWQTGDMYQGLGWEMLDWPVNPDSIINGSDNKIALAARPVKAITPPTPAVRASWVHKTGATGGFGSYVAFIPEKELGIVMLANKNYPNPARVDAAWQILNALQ
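E. coli AmpC (5.3 nM) in 20 mM phosphate pH 7.0 with 0.01% Triton X-100, preincubated 15 min RT with compound; nitrocefin (2 uL of 800 uM stock) hydrolysis followed by 480 nm absorbance every 20 s over 4 min.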
LT uptake inh: blocks cellular internalization of anthrax lethal toxin | hit rate 0.67% among 70,000 | Potency, µM (top dose mostly 40 µM), without a hit: at the top dose activity change, negative = inhibition, most hits filed as inhibitors | Cells, anthrax lethal toxin internalization, FRET ratio (460/530); further: on the % scale 0 is the no-effect control and ±100 the full control effect; nearly all actives have a fitted effect of over 50% in size
AmpC nodet inh: blocks E. coli AmpC beta-lactamase in absence of detergent; P00811; Potency, µM (series often up to 28.7 µM), without a hit: top-dose activity change, negative = inhibition; hit rate 1.8% among 71,000; AmpC nitrocefin hydrolysis, absorbance 480 nm, no detergent; further: % of control where 0% means no effect
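AmpC in 20 mM phosphate buffer pH 7.0 was preincubated 15 min at room temperature with compounds. Nitrocefin (800 uM stock) was then added and hydrolysis followed at 480 nm every 20 s for 4 min.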
Active calls of the source: *; ? = inconclusive; / = no result shown; [ ] = dose if it differs, or a comment. Unless noted, the call rests on the fitted dose curve. Potency means the concentration at half of the fitted maximal effect.

SMILES | Prx2 Sm inh | AmpC inh det | LT uptake inh | AmpC nodet inh
Oc1ccc(-c2nc(-c3ccc(O)c(O)c3)cs2)cc1 | / | 1.0% | 12.6µM* | -23.5%
COc1cccc(OCc2nc3ccccc3[nH]2)c1 | >57 | 12.0% | -22.2% | 3.98µM*[single pt active]
CC(=O)NCCc1c[nH]c2ccccc12 | >57 | -0.8% | -1.1% | -1.5%
O=C(CCSc1nnc2scc(-c3ccccc3)n12)Nc1nc(-c2ccccc2)ns1 | >57 | -4.3% | 12.2% | 5.01µM*
O=C(NCCN1CCCC1)c1ccc(CS(=O)(=O)c2c(Cl)cccc2Cl)o1 | >57 | 12.7% | -9.3% | 3.98µM*[single pt active]
Cc1cc(C(=O)N2CCN(c3ncccn3)CC2)sc1-c1ccccc1 | >57 | -3.8% | -9.3% | 55.8%
CCC(C)NC(=O)CCC(=O)Nc1ccc2nc(N3CCOCC3)cc(C)c2c1 (configuration not stated) | >57 | -4.2% | 6.4% | 31.2%
O=c1c(O)c(-c2cc(O)c(O)c(O)c2)oc2cc(O)cc(O)c12 | >57 | -1.7% | ? | 10µM*
CCc1c(C)nc2cc(-c3ccc(OC)c(OC)c3)nn2c1N1CCCC1 | >57 | -3.8% | -19.9% | 132.9%
COc1cccc(-c2cc(NCc3ccccc3)ncn2)c1 | >57 | 7.94µM* | 1.2% | 5.01µM*
NS(=O)(=O)c1ccc(-c2ccc([As](=O)(O)O)cc2)cc1 | >57 | 16.7%[5.75 µM] | 3.5%[8 µM] | -4.4%[5.75 µM]
Clc1ccc(N2C[C@H]3CC[C@@H](C2)N3)nn1 | >57 | -1.5% | -4.3% | 4.2%
Cc1ccnc(SCC(=O)Nc2oc(-c3ccccc3)c(-c3ccccc3)c2C#N)n1 | >57 | -2.1% | ? | ?
Nc1nc(Cl)nc2c1ncn2[C@@H]1O[C@@H](CO)[C@@H](O)[C@H]1O | >57 | 2.5% | ? | 3.6%
CC(C)N(Cc1nc2ccccc2[nH]1)C(C)C | >57 | 9.5% | -9.7% | 3.98µM*[single pt active]
O=C(COC(=O)Cc1ccc(S(=O)(=O)N2CCCCC2)s1)Nc1ccc2c(c1)OCO2 | >57 | 11.2% | -8.7% | 12.6µM*
Cn1c(=O)oc2cc(S(=O)(=O)N3CCC(C(=O)NCc4cccs4)CC3)ccc21 | >57 | 11.5% | -2.4% | 3.16µM*[single pt active]
Cc1ccc(CSc2nnc(Cn3c(=O)sc4ccccc43)n2C)cc1 | >57 | 5.7% | -9.1% | 26.2%
CC(C)(C)c1cc(C(=O)/C=C/c2ccc(C(=O)O)cc2)cc(C(C)(C)C)c1 | / | / | 12.6µM* | /
COc1ccccc1NC(=O)NCCCN1CCN(c2cccc(Cl)c2)CC1 | >57 | 12.2% | ? | 3.98µM*[single pt active]
CCOc1ccc(N(CC(=O)N2CC=C(c3ccccc3)CC2)S(=O)(=O)c2c(C)noc2C)cc1 | >57 | 11.4% | ? | 3.98µM*[single pt active]
O=C=Nc1ccc(Cc2ccc(N=C=O)cc2)cc1 | / | 8.7% | -9.3% | 15.8µM*
CC(C)N(C)C | / | 9.9% | -8.7% | -5.7%
Cn1c(=O)c(=O)n(C)c2cc(S(=O)(=O)N3CCOCC3)ccc21 | >57 | -2.2% | -6.6% | -15.6%
CC1CCN(CC(=O)N2c3ccccc3Sc3cc4ccccc4cc32)CC1 | >57 | -3.2%[5.75 µM] | -6.3%[8 µM] | 10.6%[5.75 µM]
SMILES | Prx2 Sm inh | AmpC inh det | LT uptake inh | AmpC nodet inh
CCOC(=O)N1CCN(c2c(NCCCN(C)c3ccccc3)c(=O)c2=O)CC1 | >57 | 12.0% | -0.6% | 3.98µM*[single pt active]
CCOc1ccccc1NC1c2ccccc2C(=O)N1c1ccc(C)cn1 (configuration not stated) | >57 | 12.7% | -26.1% | -3.1%
Cc1nc2ccccc2cc1C[N+]12CN3CN(CN(C3)C1)C2 | >57 | -2.7%[5.75 µM] | 1.2%[8 µM] | -0.5%[5.75 µM]
c1ccc(-c2ccc(-c3nc(-c4ccccn4)no3)cc2)cc1 | / | 12.0% | 3.16µM* | 43.8%
O=C(Cn1cnc2sc(-c3ccccc3)cc2c1=O)NCc1ccco1 | >57 | 18.4% | -25.5% | 5.01µM*
CCOC(=O)OCC | / | 6.4% | -0.6% | -5.3%
